# Laboratory results as given in the OligoGym collection.
# Molecular target: VWA3A
# Experiment: pooled miR-30 sensor sort-seq; sequence = guide strand
# Settings: shRNA
# Also: reference of the scale not given here.
row,Sequence,sensor-assay potency score (higher = more potent)
1,TTCACATCTCTTTTCTCCCTGA,0.334
2,TTTCACATCTCTTTTCTCCCTG,0.76
3,TTCTGCATCATTTTTCTTCTGG,0.433
4,TTAGCTGAAGTGTCTTTGGTTT,-0.499
5,TAAATTGTTGTGACTCACGGGA,0.0538
6,TTCAGCTGGAGGTCGCAGCCGC,-0.797
7,TCGAGCAGTACAACCACCCTTT,0.012
8,TTGGTGTTTGTCTTTGTCCTTG,-0.376
9,TACATCCGCATAGCTCTGCTGA,-0.863
10,TGAATGTTCTTCACTGTCCCGT,-0.182
11,TAGTGCTCCATCTTTGGGCTGT,0.398
12,TTTAGGACAAGGCTGCAGCTTG,-0.774

# Molecular target: WBSCR16
# Experiment: as above
# Settings: shRNA
row,Sequence,sensor-assay potency score (higher = more potent)
1,TTTCGTAACATCCGCAGTCTTA,-0.626
2,TTCTGGGTTGAACTCCGTCAAG,-1.57
3,ATAGACTTCTCCTTTATCCGTC,0.592
4,TCATTTTCGACCACCTTTCTTC,0.23
5,TATTGTAGTGACCCAGACCTGT,-0.394
6,AATCTTTTGGTCCAGCTCCAGG,-1.82
7,TTATCCGTCAGGAACAGACTAT,-0.761
8,TTCTTAACTTTTCCAAGCCAGG,-1.27
9,TTAGCCTCGATTCTCTTCCTGA,-0.0373
10,TTTTGGTCCAGCTCCAGGCGAT,-1.09
11,TAGACTTCTCCTTTATCCGTCA,-0.137
12,TTTAACACTGCACAGCCCGTGC,-0.959

# Molecular target: WDFY1
# Experiment: as above
# Settings: shRNA
row,Sequence,sensor-assay potency score (higher = more potent)
1,TATAAAACAAATTTAGTCCTTT,0.214
2,TTGAGGGTTGTGATGACTGAAC,-1.35
3,TTTCTTCTCTTCCTCATCCTGG,-0.185
4,TTGACCACTGTCTCTTTTCAGC,-0.843
5,TTTCACTACACATTAGCTGTTC,0.757
6,TTCTCTGCTAACATCCATGTTC,-0.775
7,TTCCACACTGCAATTCCGCCGT,-0.441
8,TCTTTCACTACACATTAGCTGT,-0.731
9,TTCATCTTTGATGGAGTCGTAA,-0.712
10,TTGATCGCCTCCTTAAACCTTT,-0.0804
11,TAACTTGAGCGCTTGCTGCTGC,0.171
12,TAACAAGAATCACAAACCCGGA,-0.759

# Molecular target: WDR33
# Experiment: as above
# Settings: shRNA
row,Sequence,sensor-assay potency score (higher = more potent)
1,TTGAGGACCAGAACTACCTTGT,0.395
2,TAGGATTATTCAACATTCCTAT,-0.157
3,TACATCTCTAACATATTGCAAA,-1.19
4,TTTATTTTGCATCCAAGCCTGC,-0.562
